Source: PubChem BioAssay (Sanford-Burnham Center for Chemical Genomics)
A selection: hits, their analogues and other compounds. The true share with any hit is near 4.1%.
NALP3 yeast inh: blocks the NALP3 inflammasome reconstituted in yeast; AID 2825; inhibition, % at 10 µM; hit rate 0.39% among 330,000; Yeast reconstituted NLRP3/ASC/caspase-1, beta-gal luminescence, 24 h;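 active = inhibition of 50% or more; inactive = inhibition below 50%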;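 note: plate controls were induced DMSO wells for no effect and uninduced yeast grown without galactose for full effect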
tim23-1 inh: growth inhibitors of tim23-1 mutant yeast | S. cerevisiae tim23-1 growth, BacTiter-Glo luminescence, 24 h | inhibition, % at 20 µM | hit rate 1.3% among 330,000 | AID 463212;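 active = growth inhibition of the mutant yeast at or above 50%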;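 note: temperature-sensitive mutant grown at 25 °C; plate controls were DMSO-treated mutant yeast for no effect and medium wells lacking yeast for full effect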
TIM10 inh: inhibits growth of TIM10 yeast strain. S. cerevisiae TIM10 strain growth, BacTiter-Glo luminescence, 24 h. inhibition, % at 10 µM. hit rate 1.4% among 330,000;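 active = inhibition of 40% or more at the single tested concentration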;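 note: wild-type TIM10 isogenic control strain grown at permissive 25 °C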
NALP1 yeast inh: NALP1 inhibition | S. cerevisiae NALP1/ASC/caspase-1 growth, X-gal OD620, 72 h | inhibition, % at 10 µM | hit rate 0.61% among 280,000; in the data active = inhibition mostly above about 24%, no sharp cut-off; inactive = mostly below about 32%
tim10-1 inh: growth inhibitors of tim10-1 mutant yeast. S. cerevisiae tim10-1 ts strain growth, BacTiter-Glo, 24 h. inhibition, % at 20 µM. hit rate 2.2% among 330,000;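 active = inhibition of at least 40%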;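 note: mutant grown at 25 °C; 0% = DMSO wells with yeast and 100% = wells holding no yeast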
tim23-1 conf: tim23-1 yeast growth inhibition, confirmed | shares compounds with tim23-1 inh | hit rate 83% among 4,400 | AID 463218 | inhibition, % at 20 µM | S. cerevisiae tim23-1 growth, BacTiter-Glo luminescence, 24 h;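 active = inhibition above about 39% in either of two replicate wells at 20 µM, limit read from the data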;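 note: temperature-sensitive tim23-1 mutant grown at 25 °C; 0% = DMSO wells with yeast and 100% = medium wells without yeast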
* = called active by the depositor; · = not tested or not shown.

SMILES	NALP3 yeast inh	tim23-1 inh	TIM10 inh	NALP1 yeast inh	tim10-1 inh	tim23-1 conf
O=C(Nc1cc(-c2ccccc2)[nH]n1)c1ccc(Cl)cc1	2.5	34.0	7.8	14.0	-31.2	·
O=C(Nc1ccccc1N(C(=O)c1ccco1)S(=O)(=O)c1cccs1)c1ccco1	-3.7	54.1*	23.1	-11.8	30.3	38.5*
Cc1cc(NC2CCCC2)n2ncc(-c3ccccc3)c2n1	15.1	50.4*	22.3	29.9	37.4	18.1
Cc1ccc(C)c(N2CCN(C(=O)Cn3c(=O)oc4cc(S(=O)(=O)N5CCCC5)ccc43)CC2)c1	-3.8	11.6	7.3	22.3	5.9	·
COc1ccc(OC)c(CCNC(=O)Cn2cccc2C(=O)c2ccccc2C)c1	-6.5	95.6*	-7.6	7.8	-14.6	29.1
COC(=O)CCN(Cc1cc(OC)ccc1OC)S(=O)(=O)c1ccccc1Br	·	54.3*	13.4	·	28.1	36.2
CCN(CC)C(=O)[C@H]1C[C@H](CC(=O)NCCC2=CCCCC2)C(=O)N2CCc3c([nH]c4ccc(Cl)cc34)[C@]12C	·	58.4*	-1.1	·	16.0	32.7
O=C(O)CCCCCCCCc1cn(CCc2c[nH]c3ccccc23)nn1	1.1	18.8	7.3	21.1	19.8	·
Cc1cccc(OCCCC(=O)N2CCCCCC2)c1C	33.0	29.2	4.3	3.1	17.8	·
CC(C)C(=O)N[C@H]1CCC2C3CC=C4C[C@@H](O)CC[C@]4(C)C3CC[C@@]21C (stereo partly specified)	24.9	19.7	1.7	·	11.1	·
O=C(c1ccccc1)N1C(=O)C(c2ccccc2)Oc2ccccc21 (stereo unspecified)	45.4	79.6*	33.2	15.4	39.0	56.8*
COc1ccc(F)cc1S(=O)(=O)n1nc(C)cc1C	-18.4	94.7*	3.8	-9.6	6.3	9.3
C=CCNC(=O)c1ccc2c3n(nc2c1)-c1ccc(Cl)cc1CO3	16.1	59.0*	23.2	·	29.8	49.6*
Cc1ccc(C(=O)N/N=C/c2nc3ccccc3n2C)cc1	14.1	53.6*	5.9	22.9	28.2	38.8*
CCOC(=O)C1CCN(c2c([N+](=O)[O-])c(C(Cl)Cl)nn2-c2ccccc2)CC1	9.0	43.1	34.4	30.1	29.5	·
Cc1cc(C)n(CCC(=O)N/N=C/c2c(O)ccc3ccccc23)n1	0.5	54.3*	19.5	·	-4.3	51.0*
Cc1ccc(S(=O)(=O)NC(C)(C)CN2CCCCC2)cc1	15.9	-7.8	-22.9	14.6	-29.3	·
O=C(NCCN1CCOCC1)c1ccc2c(c1)N(Cc1ccccc1)C(=O)CS2	8.9	6.4	-5.6	-8.5	3.7	·
CCOC(=O)c1c(NC(=O)CSc2nnnn2-c2ccc(OC)cc2)sc(C)c1C	2.7	50.2*	-0.8	-10.6	20.6	81.7*
COC(=O)c1cccnc1-n1c(=O)c2cccnc2n(Cc2cccc([N+](=O)[O-])c2)c1=O	-11.7	19.6	-0.8	-16.6	12.0	·
CCCCOc1ccc(C(=O)NCC(=O)N2CCN(Cc3ccc4c(c3)OCO4)CC2)cc1	8.8	21.4	25.4	·	12.8	·
O=C(N/N=C/c1cc(Br)cs1)c1c[nH]c2ccccc12	28.8	60.2*	12.3	18.2	14.0	71.3*
O=C(CN1C(=O)c2cccc3cccc1c23)NC1CCCCC1	-6.8	4.6	14.4	-5.3	0.9	·
CC(C)c1ccc(C(=O)CN2C(=O)NC3(CCc4ccccc43)C2=O)cc1 (stereo unspecified)	11.7	54.3*	26.1	·	18.8	44.2*
CCCCOC(=O)NS(=O)(=O)c1sc(CC(C)C)cc1-c1ccc(Cn2c(CC)nc3c(C)cc(C)nc32)cc1	21.6	20.6	3.4	·	15.7	·
SMILES	NALP3 yeast inh	tim23-1 inh	TIM10 inh	NALP1 yeast inh	tim10-1 inh	tim23-1 conf
Cn1c(C=O)c(C#Cc2ccccc2)c2ccccc21	13.9	58.3*	20.8	·	14.4	63.0*
O=C(CCCl)Nc1nc2c(s1)CCc1ccccc1-2	36.9	70.0*	35.6	22.5	37.3	74.1*
CC(C)(C)c1csc(NC(=O)c2ccc(Cl)s2)n1	20.7	70.3*	5.1	13.4	26.3	73.7*
CCOC(=O)C1CCN(C(c2cccnc2)c2c(NC(=O)c3ccco3)sc(C)c2C)CC1 (stereo unspecified)	13.0	2.2	-6.4	13.0	6.3	·
CN(CC(=O)NCc1cccs1)S(=O)(=O)c1cccc2nsnc12	6.8	-3.1	-5.6	23.2	11.4	·
S=c1[nH]nc(COc2ccccc2)n1/N=C/c1ccc(Br)cc1	23.9	17.2	8.7	-7.6	32.7	·
Cc1oc2cc(O)cc(O)c2c(=O)c1-c1ccc2c(c1)OCCCO2	23.3	65.3*	12.9	-46.7	29.2	53.0*
c1ccc2[nH]c(CSc3nc4ccccc4o3)nc2c1	32.4	54.4*	13.4	26.0	-40.5	54.9*
Brc1ccc(OCc2nnnn2-c2ccccc2)cc1	-28.9	51.8*	7.7	-0.3	-7.6	38.8*
Cc1cc(NC2CCCC2)n2nc(C)c(-c3ccccc3)c2n1	-2.8	50.6*	35.0	16.5	28.4	42.8*
CN1C=CC(=CC=C2C=CC(=O)C=C2)C=C1	11.4	7.3	-12.2	14.4	11.2	·
COc1ccc(C(=O)NCC(=O)N/N=C/c2cn(C)c3ccccc23)cc1OC	-1.6	-1.2	7.6	7.0	7.7	·
CCOC(=O)C1CCN(C(=O)COC(=O)c2ccc(Br)o2)CC1	15.7	1.7	-13.5	18.8	-4.2	·
Cc1ccc(NC(=S)NCC2CCCO2)cc1C (stereo unspecified)	6.2	29.0	3.9	3.7	24.1	·
O=C(CC1SC(N2CCCC2)=NC1=O)Nc1ccc(C(=O)N2CCN(c3cccc(Cl)c3)CC2)cc1 (stereo unspecified)	28.3	10.0	1.4	·	6.2	·
CCC(=O)Nc1ccc(/C=C(\C(C)=O)C(=O)c2ccccc2)cc1	-10.0	35.1	35.0	-3.9	38.1	·
c1coc(CSSCc2ccco2)c1	14.7	-1.5	-1.7	·	-13.7	·
FC(F)(F)c1ccc(-n2cnc3ccccc32)nc1	8.5	21.2	-10.7	14.6	-1.9	·
COc1ccc(/C=c2\sc3nc(=O)c(C)nn3c2=O)c(OC)c1	17.8	52.8*	8.3	-13.9	30.6	38.5*
COc1ccc(C(=O)N/N=C/c2ccc(OC)c(COc3ccc(F)cc3F)c2)cc1	2.2	55.4*	19.9	17.8	9.3	40.1*
O=C(On1c(-c2ccccc2)nc2ccccc2c1=O)c1ccco1	35.4	75.5*	32.7	2.8	14.9	57.4*
CCN(CC)c1ccc(NC(=O)COC(=O)c2ccc3ccccc3n2)cc1	15.8	18.3	-10.1	34.7	13.4	·
CC1(C)Cc2ccccc2-c2nc(NN)[nH]c(=O)c21	-2.0	50.7*	2.4	15.8	36.4	35.5
Nc1ccc(/C=C/C(=O)c2cccs2)cc1	16.9	56.2*	39.8	-1.2	28.0	80.1*
Cc1ccc(CCN2CCN=C2Nc2ccccc2)cc1	20.0	-3.2	5.8	·	-17.2	·
